Assay results from PubChem BioAssay AID758 (NMMLSC, 2007).
The whole screen tested about 190,000 compounds, of which about 110 (0.058%) were called active. Another 2% or so got no clear call; they are omitted. Shown is part of a subset that was picked to be rich in actives. A number with no mark means an inactive call.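 The calls were made as follows: active = fluorescent GTP binding to Rab7 beads changed by at least 20 points from the 100% baseline, either direction, mostly lower; inconclusive = compound itself probably fluorescent, or too few beads counted; inactive = the rest.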

test system: Rab7 GTPase wild type (dog), Bodipy-FL-GTP binding; assay: wildtype dog Rab7 nucleotide binding alteration – biochemical, multiplex bead flow cytometry, primary screen (AID 758); conditions: GST-Rab7 beads, fluorescent GTP binding, at 10 µM, actives lie on both sides;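 also: median green fluorescence of bound Bodipy-FL-GTP per Rab7 bead population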

Compound | GTP binding activity (percent of control)
O=C(Cc1ccccc1)N1CCN(C2CCCCCC2)CC1 | 98%
COP(=O)(OC)C(NC(=O)c1ccc(C)cc1)C(Cl)(Cl)Cl (stereo not given) | 99%
CCCC(C)n1[nH]c(=O)c2c1NC(=O)CSC2c1ccc(OC)c(OC)c1 (stereo not given) | 100%
CCOc1ccc(C2SCC(=O)Nc3c2c(C)nn3C2CCOC(C)(C)C2)cc1 (stereo not given) | 79% (active)
CN(C)CCCN=Cc1c(O)n(Cc2ccco2)c(=O)[nH]c1=O | 104%
